Measured values from PubChem BioAssay (NCI).
Values joined by “and” are separate entries in the source; they are usually repeats but may differ in a detail not shown here. Identical values can stand only once. This is part of a sample that, as a whole, favours compounds with a hit. Of some 83,000 tested, about 20% had one in any assay.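 How to read the values: 0–100, growth inhibition (40 = 60% inhibited); 0, no net growth; -100 to 0, cell death (-40 = 40% of starting cells died; -100 = all dead).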 Values without a mark were called inactive. Active and inactive are the calls of the source. How the source made its calls: active means growth percent below 10; inactive means the rest.

tested on: MDA-MB-468 breast; experiment: NCI-60 one-dose screen, 48 h (100 = growth as untreated, 0 = no growth, -100 = all killed); details: 10 µM unless noted

First: O=C(Cc1ccccn1)C(F)(F)C(F)(F)C(F)(F)F
Second: O=c1nc(-c2ccccc2)c2cc(-c3ccc(C(F)(F)F)nc3)ccc2[nH]1
The growth of the first is higher: 115% for the first, 104% for the second.

Compared with `c1ccc2c(c1)Oc1ccccc1C2C1c2ccccc2Oc2ccccc21`, `Cc1nc2sc(C(=O)Nc3ccc(Br)cc3)c(N)c2cc1C(O)c1ccccc1` (stereo not given) is lower in growth: 107% for the first, 12.7% for the second.

Compared with `Cc1c(O)cc(-c2cnc(N/N=C\c3ccc(Cl)cc3)s2)c(O)c1C`, `Cc1cc2c(c(C)c1Cl)C(=O)/C(=C/c1ccc(O)c(O)c1)O2` is higher in growth: 76% for the first, 109% for the second.

First: COC(=O)/C=C1\Sc2cc(F)ccc2NC1=O
Second: COc1cc2cc(NCc3ccc(F)cc3)nc(C)c2cc1OC
The growth of the first is higher: 99.8% for the first, 62.8% for the second.

First: Nc1ccn(C2OC(CO)C(O)C2F)c(=O)n1 (stereo not given)
Second: Cc1csc(/N=C(N)/N=C(\N)c2cccnc2)n1
The growth of the first is higher: 96.3% for the first, 91.9% for the second.

First: O=C1/C(=C/c2ccc(Br)cc2)COc2ccc(O)cc21
Second: Nc1ccc(NC(=O)c2cccc(N)c2)cc1
The growth of the first is lower: 89% for the first, 94.2% for the second.

First: O=C(CCC(=O)OC1CCCC1)OC1CCCC1
Second: C#C[C@H]1CCCCCC1O (stereo not given in full)
The growth of the first is higher: 100% for the first, 99.3% for the second.

First: Cn1c(=O)c2c(nc(Cl)n2CCl)n(C)c1=O
Second: C=CCN1C(=O)/C(=c2\sc3n(c2=O)NC2C(N=3)N(CC)C(=O)N2CC)c2ccccc21 (stereo not given)
The growth of the first is higher: 106% for the first, 44.6% for the second.

Going from `Cc1cnc(N)s1` to `Nc1ncnc2[nH]c(=O)[nH]c12`, the growth falls from 102% to 97.8%.

First: NC1CC2(CCN(c3cnc(C(=O)Nc4cc(F)cc5cccnc45)cn3)CC2)C1
Second: CC(C)(C#N)c1cc(C(=O)Nc2cc(Nc3ncccc3-c3ncnc4nc[nH]c34)ccc2F)cc(C(F)(F)F)c1
The growth of the first is lower: 50.6% for the first, 90.2% for the second.

Compared with `c1ccn2nnnc2c1`, `COc1cccc(Nc2nc(NCCO)c3ccccc3n2)c1` is lower in growth: 107% for the first, 75.7% for the second.

First: CCCCC(C=O)(C=C=C(C)C)CC (stereo not given)
Second: CCC(=O)C(CC)c1cccc(OC)c1 (stereo not given)
The growth of the first is higher: 108% for the first, 102% for the second.

Compared with `COc1cc(NC(=O)Nc2cnc(Nc3ccc(N4CCOCC4)cc3)nc2Oc2ccc(C(F)(F)F)cc2)cc(OC)c1`, `CCN1CCN(CC(=O)Nc2ccc(-c3cn4c(n3)sc3cc(Oc5ccnc(C(=O)NC)c5)ccc34)cc2)CC1` is lower in growth: 110% for the first, 74.4% for the second.

Compared with `O=C(OCC1CC2(Cl)C(Cl)=C(Cl)C1(Cl)C2(Cl)Cl)C1C(C(=O)OCC2CC3(Cl)C(Cl)=C(Cl)C2(Cl)C3(Cl)Cl)C2(Cl)C(Cl)=C(Cl)C1(Cl)C2(Cl)Cl` (stereo not given), `C=C1C(=O)O[C@H]2[C@H]1CC/C(CNC(=O)CCc1ccc(OC)cc1)=C\CC[C@@]1(C)O[C@@H]21` is lower in growth: 107% for the first, 32.1% for the second.

Going from `C=CC(=O)Nc1cccc(-c2nc(SC)nc(Nc3ccccc3OC)c2C#N)c1` to `CC(=O)C1=C(C)NC(NNc2ccccc2)=NC1c1ccc([N+](=O)[O-])cc1` (stereo not given), the growth rises from 18.2% to 92.3%.

First: C[C@]12CC[C@@H]3c4ccc(O)c([N+](=O)[O-])c4CC[C@H]3[C@@H]1CC[C@@H]2NS(=O)(=O)c1ccc(C(F)(F)F)cc1
Second: CC1=NN(c2cccc(S(N)(=O)=O)c2)C(=O)C1
The growth of the first is lower: 25.2% for the first, 95.6% for the second.

In the case of `COc1ccc(Cn2cnc3cc(C(=O)Nc4cccc5ccccc45)ccc32)c(OC)c1`, the growth is reported as -31.6% [30 µM] (active).
For `N#Cc1ccc(NC(=O)c2ccc3cccnc3c2O)cc1`, the growth was 1.27% (active).
`CC(C)(C)Nc1nc2c(OCCc3ccccc3)cccn2c1-c1cccc(Oc2ccccc2)c1` was tested, and the growth was -12.7% (active).
`COc1ccccc1/C=C/C(=O)/C=C/c1ccccc1OC` was tested, and the growth was -61.8% (active) and -11.8% (active).
For `O=c1oc2ccc(F)cc2c(=O)n1-c1ccc(F)cc1F`, the growth was -4.2% (active).
For `CN1CCN(c2ccc(Nc3nc(NCCCNS(=O)(=O)c4cccc5ccccc45)c4sccc4n3)cc2)CC1`, the growth was -70.5% (active).
In the case of `O=C(O)c1cn(C2CC2)c2cc(N3CCN(S(=O)(=O)c4ccc(Cl)c(Cl)c4)CC3)c(F)cc2c1=O`, the growth is reported as -10.6% (active).
In the case of `COC(=O)c1c2c(c[n+]([O-])c1C)C(=O)C(NCc1ccccc1)=CC2=O`, the growth is reported as -57.7% (active).
